# Hit rate of the full screen: of about 47,000 compounds, about 3,100 (6.6%) were called active. This excerpt belongs to a sample that is enriched for actives. A number with no mark means an inactive call. Rule as the data show it: active = inhibition above about 30%; inactive = the rest.
# Biological target: Ubiquitin carboxyl-terminal hydrolase 17-like protein 5 (Homo sapiens) (UniProt A8MUK1)
# Assay: inhibitors of human USP17 deubiquitinase (AID 1645855)
# Conditions: purified USP17, Ub-rhodamine cleavage fluorescence, 3 h; at 50 µM; stronger effect = higher value
# Ubiquitin carboxyl-terminal hydrolase 17-like protein 5 (Homo sapiens), sequence (A8MUK1 whole entry, looked up): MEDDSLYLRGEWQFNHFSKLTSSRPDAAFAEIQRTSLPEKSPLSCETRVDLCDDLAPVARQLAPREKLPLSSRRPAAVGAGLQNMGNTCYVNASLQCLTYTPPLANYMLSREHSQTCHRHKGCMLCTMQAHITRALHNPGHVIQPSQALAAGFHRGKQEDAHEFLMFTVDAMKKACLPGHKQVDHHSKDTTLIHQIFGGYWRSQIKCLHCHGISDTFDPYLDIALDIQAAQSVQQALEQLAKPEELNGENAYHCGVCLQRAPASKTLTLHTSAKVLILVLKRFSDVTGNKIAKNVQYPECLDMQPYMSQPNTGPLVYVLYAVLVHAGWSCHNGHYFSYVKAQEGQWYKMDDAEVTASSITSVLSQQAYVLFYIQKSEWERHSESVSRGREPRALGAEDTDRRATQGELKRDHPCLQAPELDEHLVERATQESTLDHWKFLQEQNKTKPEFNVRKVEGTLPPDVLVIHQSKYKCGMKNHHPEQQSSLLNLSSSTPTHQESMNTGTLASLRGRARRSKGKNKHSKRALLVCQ
row,Structure (SMILES),inhibition
1,COc1ccccc1CN1C(=O)c2cc3occc3n2CC1(C)C(=O)NC1CCCCC1 (configuration not stated),6.42%
2,CC(C)CCNC(=O)C1(C)Cn2c(cc3ccccc32)C(=O)N1Cc1ccccc1F (configuration not stated),-0.678%
3,O=C(Nc1cc(Cl)ccc1F)c1cnc(-c2ccccc2)nc1-c1ccncc1,-172%
4,Cc1ccc(CNC(=O)CCCn2c(=O)c3sccc3n(CC(=O)OCc3ccccc3)c2=O)cc1,47.4% (active)
5,COc1ccccc1N1CCN(C(=O)CSc2cc(=O)n(C)c3cc(Cl)ccc23)CC1,-7.92%
6,CC1(C(=O)NC2CCCC2)Cn2c(cc3ccccc32)C(=O)N1c1ccc(F)cc1 (configuration not stated),62.5% (active)
7,COc1cccc(NC(=O)N2C[C@H]3CN(C(C)C)CC[C@H]32)c1,-122%
8,COc1ccc(CCC(=O)Nc2ccc3nc(N4CCOCC4)cc(C)c3c2)cc1,33.3% (active)
9,CC(=O)Nc1cccnc1-c1ccc(C(=O)Nc2ccc(C)c(C)c2)cc1,6.52%
10,CC1Oc2ccc(NC(=O)c3ccc4c(c3)CCC4)cc2NC1=O (configuration not stated),-11%
11,CCC(C)Cc1ccc2c(c1O)C(=O)OC(CC(\C=C/C=C\C=C\c1coc(CC(O)C(C)C(O)CC)n1)OC)C2 (configuration not stated),14.5%
12,CC(=O)Nc1ccc(S(=O)(=O)NCCSc2ccc(C)cc2)cc1,-12.3%
13,CCN1CCC2(CC1)OC(=O)C(C)=C2C(=O)Nc1cc(C)ccc1C,-4.59%
14,O=C(COC(=O)c1ccc(F)c(S(=O)(=O)N2CCOCC2)c1)NCc1ccc2c(c1)OCO2,16.1%
15,Cc1c(N2CCN(S(=O)(=O)c3ccc(C(C)C)cc3)CC2)c(=O)n(C)c(=O)n1C,-2.36%
16,O=C(c1cccnc1)N1CCC(c2cccc(Cc3ccccc3Cl)n2)CC1,-11.1%
17,COc1ccc(F)c([C@@H]2NC(=O)CC[C@H]2NCc2cccc(O)c2)c1,-6.39%
18,Cn1cnnc1SCC(=O)Nc1ccc(N2CCOCC2)c(Cl)c1,-11.6%
19,CN1CC(=O)N(C2CCCNC2)Cc2c(NC3CCc4ccccc43)ncnc21 (configuration not stated),50.3% (active)

row,Structure (SMILES),inhibition
1,CCN1CCN(C2=Nc3c(Cl)cc(Cl)c4cccc2c34)CC1,-158%
2,CN(C)C(=O)c1cccnc1-c1nc2ccccc2s1,9.06%
3,Cc1cc(F)ccc1NC(=O)Cc1n[nH]c(Cc2ccccc2)n1,-9.74%
4,Cc1nnc(-c2cn(CC(=O)NC3CCCCC3)c3ccccc23)o1,6.87%
5,COc1cccc(-c2ocnc2C(=O)NCc2ccc(OC)c(OC)c2)c1,-10.8%
6,CC1CCN(c2nc(F)c3c(c2F)S(=O)(=O)CCN3Cc2cccnc2)CC1,50.9% (active)
7,NC(=O)c1ccccc1NC(=O)C1CN(c2nc3c(F)cccc3s2)C1,31% (active)
8,CCCCN(c1ccccc1)S(=O)(=O)c1cccc(C(=O)OCC(=O)NCc2ccc3c(c2)OCO3)c1,38% (active)
9,Cc1sc(NC(=O)c2ccccn2)nc1-c1ccc2c(c1)CCN2C(=O)C(C)C,-11.3%
10,O=C(NCc1ccc2c(c1)OCO2)c1ccc(CS(=O)c2ccc(Cl)cc2)o1 (configuration not stated),-0.0116%
11,O=C(COc1ccc2oc3c(c2c1)CCCC3)Nc1ccccn1,70.8% (active)
12,c1ccc(-c2nc3c4ccccc4nc(NC4CCCC4)n3n2)cc1,-4.03%
13,CC(=O)O[C@H]1CC[C@@]2(C)C(CC[C@]3(C)C2CCC2[C@@]4(C)CC[C@H](C(C)(C)O)C4C[C@H](O)[C@]23C)C1(C)C (some centres not stated),0.105%
14,CC(C)(C)n1nc(C2CC2)c(Br)c1NC(=O)c1ccccc1F,93.7% (active)
15,Cc1cccc(-c2nnc3ccc(N4CCC(C(=O)NC(C)Cc5ccco5)CC4)nn23)c1 (configuration not stated),48.5% (active)
16,CCOc1ccc2c(c1)c(=O)c(C(=O)c1ccccc1)cn2CC(=O)Nc1ccc(OC)cc1,-0.53%
17,Cc1ccc(Nc2nc(C(=O)NCCN3CCCCC3C)cc3occc23)cc1Cl (configuration not stated),-11.2%
18,O=C(Nc1c(C(=O)N2CCOCC2)oc2ccccc12)c1ccccc1F,-1.41%
19,CC(C)Cc1cc(-c2nn3c(-c4ccccc4Cl)nnc3s2)n[nH]1,42.6% (active)

row,Structure (SMILES),inhibition
1,CC(=O)N1CCc2cc(S(=O)(=O)Nc3ccccc3N3CCN(C)CC3)ccc21,-8.21%
2,O=CN1c2ccccc2NC(=O)CC1c1ccccc1 (configuration not stated),-3.98%
3,Cc1cnc2nc3c(cc2c1)CN(S(=O)(=O)c1cccc2cccnc12)CC3,-136%
4,Cc1nn(-c2ccc(F)cc2)c(C)c1S(=O)(=O)NCc1ccc2c(c1)OCO2,-23%
5,CCN1CCN(C(=O)c2cccn2Cc2noc(-c3ccc(C)cc3)n2)CC1,-1.85%
6,Cc1ccc(Cc2nc(CC(=O)Nc3ccc(F)cc3F)n[nH]2)cc1,12.8%
7,Cn1ccnc1CN1C(=O)CO[C@H]2CN(Cc3ccc4c(c3)OCO4)C[C@H]21,4.69%
8,Cc1ccc(-c2cc(C(F)F)n3ncc(C(=O)NCC(C)C)c3n2)cc1,36.6% (active)
9,COc1ccc(CC(=O)Nc2ccc3c(c2)CCC3)cc1S(=O)(=O)N1CCOCC1,-13.3%
10,CCCc1nc2sc3c(N4CCC(C)CC4)ncnc3c2c2c1CCC2,-14.3%
11,Cc1ccc(CNC(=O)c2ccc(-c3cccnc3)nc2)cc1,9.44%
12,Cc1cc(Nc2ccc(C(=O)NCC(C)C)cc2)n2nc(-c3cccnc3)nc2n1,-7.54%
13,CNc1nc2c(c(=O)n1-c1ccccc1)CCN(S(C)(=O)=O)C2,4.69%
14,Cc1ccc(-c2n[nH]c3c2CN(S(=O)(=O)C2CC2)CC3)cc1,-2.42%
15,Cc1nnc(N2CCN(C(c3ccccc3)c3ccccc3)CC2)[nH]c1=O,-0.696%
16,COc1ccc(-c2nc(N(Cc3ccccc3)C(=O)CN3CCOCC3)sc2C)cc1,-13.9%
17,CCC1(C)Cc2c(sc3nc(SCC(=O)NCCc4ccccc4)nc(N)c23)CO1 (configuration not stated),-6.11%
18,Cc1ccc(CC(=O)N2CCN(C(=O)c3cc(-c4ccccn4)n[nH]3)CC2)cc1,-21.8%
19,CC1CCN(S(=O)(=O)c2cccn(CC(=O)Nc3ccc(F)cc3)c2=O)CC1,-5.61%

# Source: PubChem BioAssay AID1645855 (Buhrlage Lab, Dana-Farber Cancer Institute and Novartis …, 2021)
